GRP78 ERSR act: induces the endoplasmic reticulum stress response in human glioma cells; U87-MG GRP78 promoter luciferase reporter, 16 h; 0.02% of 420,000 active; AID 602332; Potency, µM, for the others: top-dose activation, hits mostly activators; also: series mostly up to about 76 µM; % of control where 0% means no effect; nearly all actives have a fitted effect of over 35% in size
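Stably transfected U87-MG human glioma cells carrying a GRP78-based luminescent sensor were seeded at 1000 cells/well, pin-dosed with compounds and incubated 16 h. Luciferase reagent was then added, and end-point luminescence was read after 10 min at room temperature.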
Abeta rescue: compounds reversing amyloid beta toxicity in yeast; yeast expressing A-beta42, growth rescue, OD600, 48 h; response scale: 0% DMSO, 100% iron-clioquinol control; Potency, µM (series often up to 46.1 µM), usual class: activators; 0.063% of 410,000 active; also: nearly all actives have a fitted effect of over 55% in size
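Yeast A-beta toxicity model in growth medium with pinned compounds, 48 h at 30 C; growth read as absorbance at 600 nm. Normalized to FeCl3/clioquinol equimolar mix (positive) and DMSO (negative).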
aSyn yeast inh: inhibitors of alpha-synuclein toxicity in yeast. AID 652106. 0.14% of 370,000 active. Yeast expressing alpha-synuclein, growth rescue, BacTiter-Glo, 24 h. Potency, µM (highest dose often 46.1 µM), without a hit: at the highest dose growth rescue (activation), usual class: activators; also: % of control where 0% means no effect; nearly all actives have a fitted effect of over 65% in size
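Screening used galactose-induced yeast with toxic alpha-synuclein levels, exposed to compound for 24 hr at 30 deg C. Cell growth, read with BacTiter-Glo luminescence, gave the measured signal.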
TDP-43 yeast inh: TDP-43 toxicity inhibition in yeast; TDP-43 expressing yeast growth rescue, BacTiter-Glo, 24 h; Potency, µM (top dose mostly 46.1 µM), without a hit: at the highest dose growth rescue (activation), usual class: activators; 1.8% of 410,000 active; also: % of control where 0% means no effect; nearly all actives have a fitted effect of over 50% in size
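Luminescence from BacTiter-Glo reports growth of TDP-43-expressing yeast after 24 hr at 30 deg C with compound. Cells were raffinose-pregrown to mid-log, then seeded in galactose medium at OD600=0.02.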
AT treatment: potential ataxia-telangiectasia treatments restoring KAP-1 phosphorylation. F2112 A-T fibroblasts, KAP-1 phosphorylation AlphaLISA; neocarzinostatin DNA damage 30 min before lysis. Potency, µM (titrated, usually from 57.5 µM), inactives show at the top dose activation, most hits filed as activators. 0.19% of 320,000 active. AID 485349; also: % of control where 0% means no effect; nearly all actives have a fitted effect of over 45% in size
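ATM-like activity read as KAP-1 phosphorylation via AlphaLISA donor/acceptor antibody pairs after lysis and 6 hr at 25C. Cells were ATM-null patient fibroblasts (F2112, hTERT), dosed 60 min, then exposed to the DSB inducer NCS for 30 min.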
Mito fusion yeast: inhibitors of mitochondrial division or activators of mitochondrial fusion; 0.23% of 320,000 active; S. cerevisiae fusion-defective mutant growth rescue, CellTiterGlo 48 h; AID 485298; Potency, µM (titrated, usually from 46.1 µM), for inactives: at the highest dose growth rescue (activation), hits mostly activators; also: % of control where 0% means no effect; nearly all actives have a fitted effect of over 45% in size
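Read-out: ATP-based luminescence (CellTiterGlo, 10 min ambient) reporting growth of fusion-defective ts yeast after 48 hours at 37C on glycerol/ethanol YPEG medium in the presence of compound.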
Numbers without * were called inactive; i = inactive; ? = inconclusive; . = no result given; [ ] = another dose, or the depositor's remark. Only some compounds are listed: those with a hit (about 2.1% of all), similar ones and a draw of the others. Calls follow the shape of the dose curve; as a rule, active = well fitted curve in the direction sought with a large enough effect; inconclusive = small, poorly fitted or top-dose-only effect, or another doubt; inactive = no such curve, though single readings can be large; an effect the other way counts as inactive or inconclusive. Potency is read from the fitted curve at half-maximal effect.

SMILES	GRP78 ERSR act	Abeta rescue	aSyn yeast inh	TDP-43 yeast inh	AT treatment	Mito fusion yeast
Cc1cc(-c2cc(F)cc3c2OC(CNC(=O)[C@@H]2CCC(=O)N2)C3)ccc1F (stereo partly specified)	-6.9%	.	.	.	.	.
O=C(O)CC1(CC(=O)Nc2ccc3ccccc3c2)CCCCC1	8.5%	i	1.2%	-8.4%	.	-1.4%
COc1ccc(C(C)C)cc1S(=O)(=O)NCCc1c(C)[nH]c2ccc(C)cc12	-3.6%	i	.	?	.	.
CC(C)(C)c1ccc(-n2nc(C#N)c(Cl)cc2=O)cc1	-15.4%	i	-1.5%	3.55µM*	-7.4%	7.4%
COc1ccc(CC(=O)O/N=C(\N)c2ccc(OC)cc2)cc1	1.0%	i	11.2%	17.8µM*	8.0%	6.7%
Cc1ccccc1CS(=O)(=O)c1ncc(Cl)c(C(=O)Nc2ccc(F)cc2)n1	-15.0%	i	-1.4%	11.2µM*	0.8%	-78.9%
O=C(COc1ccccc1)NNC(=S)NC(=O)c1ccccc1	1.0%	?	?	3.55µM*	0.6%	-18.6%
Cc1cc(-c2c(C)[nH]n(-c3ccc(Cl)cc3)c2=O)n[nH]1	-0.8%	i	?	22.4µM*	-7.7%	0.3%
O=C(N/N=C/c1cc(Br)ccc1O)c1ccccc1Cl	-1.6%	i	10µM*	14.1µM*	-2.5%	11.3%
CCOC(=O)n1c(=O)n(Cc2ccc(Cl)cc2Cl)c2ccccc21	-4.4%	i[9.22 µM]	18.7%	22.4µM*	4.1%	22.5%
Cc1ncc2c(c1CNC(=O)c1ccc3c(c1)OCO3)CCN(C(=O)c1cc3ccccc3n1C)C2	-2.9%	.	.	.	.	.
N=c1n(CC(=O)c2ccc(Br)cc2)c2ccccc2n1Cc1ccccc1	-9.9%	i	-22.2%	7.8%	22.4µM*	-13.7%
CCCNC(=O)CSc1c2c(nc3ccc(Cl)cc13)CCCC2	-10.3%	i	.	23.1%	.	.
Cc1c(C(=O)NCc2ccccc2Cl)sc2nc3n(c(=O)c12)CCCCC3	-0.7%	i	.	35.5µM*	.	.
CC(=O)/C(N=Nc1nc2c([nH]1)c(=O)n(C)c(=O)n2C)=C(\C)O	-1.2%	i	-9.1%	-18.7%	7.08µM*	2.1%
CCc1ccc(C2=CC(c3cccc(OC)c3OC)n3c(nc4ccccc43)N2)cc1 (stereo unspecified)	-4.4%	i	.	1.2%	.	.
COc1ccc(C2C(C(=O)Nc3ccccc3)=C(C)Nc3nc(-c4ccc(Cl)cc4)nn32)cc1 (stereo unspecified)	0.7%	i	.	13.4%	.	.
CCN(CC)S(=O)(=O)c1cccc(C(=O)Nc2ccccc2C(=O)Nc2ccc(OC)cc2)c1	3.0%	i	.	14.4%	.	.
CCC(C(=O)NCCc1ccccc1)n1nc(C)c2sc3ccccc3c2c1=O (stereo unspecified)	-0.4%	?	.	?	.	.
Cc1cnc(C)c(-c2cccc3c2OC(CNC(=O)CN2C(=O)c4ccccc4C2=O)C3)n1 (stereo unspecified)	-2.7%	.	.	.	.	.
N/C(Cc1ccc([N+](=O)[O-])cc1)=N\OC(=O)Cc1ccccc1	0.9%	i	-8.1%	?	0.4%	14.0%
C/C(=C(\CCO)SSCC1CCCO1)N(C=O)Cc1cnc(C)nc1N (stereo unspecified)	-4.7%	.	.	.	.	.
Clc1ccccc1-c1nc(-c2cccnc2)no1	-5.8%	i	4.1%	?	.	-5.4%
COc1ccc(N2C(=O)CC(N3CCC(O)(c4cccc(C(F)(F)F)c4)CC3)C2=O)cc1 (stereo unspecified)	-3.5%	i	7.6%	17.8µM*	-5.7%	-13.1%
Cc1nn(C(=O)COc2ccc(Cl)cc2)c(C)c1Sc1ccccc1	0.0%	i	.	-0.4%	.	.
SMILES	GRP78 ERSR act	Abeta rescue	aSyn yeast inh	TDP-43 yeast inh	AT treatment	Mito fusion yeast
O=C(Nc1cccc(C(F)(F)F)c1)Nc1ccon1	-0.3%	i	-11.1%	20µM*	0.5%	-2.5%
CC(=O)c1ccc(NC(=S)Nc2cccc3cnccc23)cc1	-1.7%	i	-5.8%	-18.9%	39.8µM*	-1.1%
C[N+]1(C)CCN(C[C@@](O)(c2ccccc2)C2CCCCC2)CC1	-3.5%	.	.	.	.	.
CCC1(C2CCN(Cc3ccc(C)s3)CC2)NC(=O)N(CC2COc3ccccc3O2)C1=O (stereo unspecified)	-3.5%	.	.	.	.	.
O=C(c1cncs1)N(Cc1cc2cc3c(cc2nc1N1CCOCC1)CCC3)CC1CCCO1 (stereo unspecified)	-4.1%	.	.	.	.	.
COc1ccc(-c2nc3scc(CCNS(=O)(=O)c4cccs4)n3n2)cc1	-0.7%	i	.	25.1µM*	.	.
CCC(C)(C)n1nnnc1C(c1ccc(O)c(OC)c1)N1CCN(c2nc3ccccc3s2)CC1 (stereo unspecified)	-3.7%	i	-10.8%	20µM*	2.4%	0.9%
CN1/C(=C\C(=O)c2cncc(Br)c2)C(C)(C)c2ccccc21	-2.4%	i	13.5%	12.6µM*	11.3%	?
Cc1cccc(C(=O)O/N=C(/c2ccccc2)c2ccncc2)c1	-3.7%	i	?	7.08µM*	7.6%	?
O=C(Cn1cc(SCc2cccc(Cl)c2)c2ccccc21)N1CCOCC1	0.9%	?	?	35.5µM*	-2.5%	7.9%
Cc1ccc(OCC(=O)Nc2ccc(Cl)c(-c3nc4ncccc4o3)c2)cc1C	-4.9%	i	?	17.8µM*	.	.
Cn1c(C(=O)OC(C(=O)NCc2ccco2)c2ccncc2)cc2sccc21 (stereo unspecified)	-1.5%	i	3.7%	24.0%	.	-6.7%
Cc1ccc(NC(=O)CSc2nc(-c3cccs3)nc3cc(=O)[nH]n23)cc1	4.1%	i	.	0.0%	.	.
COc1ccc([N+](=O)[O-])cc1NC(=O)CSCc1ccccc1	-1.5%	i	7.6%	12.6µM*	-2.7%	8.3%
COc1ccc(-n2nc([N+](=O)[O-])c(=NCc3ccc4c(c3)OCO4)n2O)cc1	1.0%	i	19.6%	12.6µM*	-2.2%	21.4%
O=C(O)CC1(CC(=O)Nc2ccc(Br)cc2)CCCCC1	-1.8%	i	-40.8%	11.2µM*	1.3%	-2.6%
CCN(CC)c1ccc2cc(S(=O)(=O)c3ccc(Cl)cc3)c(=O)oc2c1	-5.1%	i	9.0%	1.9%	25.1µM*	15.8%
COc1ccc(Nc2nc(-c3sc(C)nc3C)cs2)cc1	4.0%	i	-16.3%	20µM*	4.1%	-0.9%
CSc1c(-c2ccccn2)c(N)nn1C(=O)C1CC1	-0.5%	i	13.4%	11.2µM*	0.3%	3.6%

Screening results as filed in PubChem.
